For some of these results: Potency and affinity values are given separately.
Key:
Design in all cases: scale not given: direction of the effect not stated beside the values
[1] = molecular target: Protein translocase subunit SecA (Escherichia coli (strain K12)) (UniProt P10408); test: Assay to Identify E. coli SecA ATPase Inhibitors; format: functional; conditions: 30 µM
[2] = molecular target: T1, Ubiquitin-activating enzyme e1, putative (Leishmania donovani (strain BPK282A1)) (UniProt E9BSI1); test: Leishmania donovani Ubiquitin Activating Enzyme (LdE1); format: functional; conditions: 30 µM
T1 sequence (whole entry): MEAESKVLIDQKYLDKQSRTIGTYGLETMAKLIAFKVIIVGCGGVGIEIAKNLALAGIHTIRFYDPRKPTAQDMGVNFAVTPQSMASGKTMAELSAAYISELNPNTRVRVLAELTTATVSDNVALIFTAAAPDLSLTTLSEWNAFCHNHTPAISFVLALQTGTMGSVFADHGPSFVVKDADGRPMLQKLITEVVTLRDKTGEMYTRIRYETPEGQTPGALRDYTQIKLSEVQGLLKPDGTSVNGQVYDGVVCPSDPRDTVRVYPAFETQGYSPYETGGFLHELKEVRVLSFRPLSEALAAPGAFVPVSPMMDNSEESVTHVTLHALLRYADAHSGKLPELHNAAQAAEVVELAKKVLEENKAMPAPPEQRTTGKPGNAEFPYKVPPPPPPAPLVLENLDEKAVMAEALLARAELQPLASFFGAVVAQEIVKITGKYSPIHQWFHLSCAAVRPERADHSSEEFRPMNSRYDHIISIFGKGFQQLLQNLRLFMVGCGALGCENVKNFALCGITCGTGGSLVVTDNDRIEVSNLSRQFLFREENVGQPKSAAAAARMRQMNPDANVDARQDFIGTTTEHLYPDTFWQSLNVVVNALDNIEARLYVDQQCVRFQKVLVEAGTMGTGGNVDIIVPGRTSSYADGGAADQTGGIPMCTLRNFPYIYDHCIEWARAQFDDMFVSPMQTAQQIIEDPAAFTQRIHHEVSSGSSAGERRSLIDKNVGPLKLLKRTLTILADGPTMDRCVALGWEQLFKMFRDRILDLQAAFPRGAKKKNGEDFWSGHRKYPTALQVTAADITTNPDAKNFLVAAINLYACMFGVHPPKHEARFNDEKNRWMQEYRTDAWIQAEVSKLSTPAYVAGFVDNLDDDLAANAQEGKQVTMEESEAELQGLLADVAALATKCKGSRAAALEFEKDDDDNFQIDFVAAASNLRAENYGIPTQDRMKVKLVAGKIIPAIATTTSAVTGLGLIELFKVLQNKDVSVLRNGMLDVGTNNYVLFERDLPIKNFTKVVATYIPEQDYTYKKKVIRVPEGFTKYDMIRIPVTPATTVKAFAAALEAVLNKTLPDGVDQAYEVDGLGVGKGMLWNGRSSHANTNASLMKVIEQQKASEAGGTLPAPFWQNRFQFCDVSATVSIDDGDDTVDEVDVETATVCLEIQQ

[3] = molecular target: Sialic acid-binding Ig-like lectin 9 (Homo sapiens) (UniProt Q9Y336); test: Hs-Siglec9 ALPHAscreen SOP 20170721; conditions: 10 µM
Chain of Sialic acid-binding Ig-like lectin 9 (Homo sapiens) (Q9Y336 whole entry): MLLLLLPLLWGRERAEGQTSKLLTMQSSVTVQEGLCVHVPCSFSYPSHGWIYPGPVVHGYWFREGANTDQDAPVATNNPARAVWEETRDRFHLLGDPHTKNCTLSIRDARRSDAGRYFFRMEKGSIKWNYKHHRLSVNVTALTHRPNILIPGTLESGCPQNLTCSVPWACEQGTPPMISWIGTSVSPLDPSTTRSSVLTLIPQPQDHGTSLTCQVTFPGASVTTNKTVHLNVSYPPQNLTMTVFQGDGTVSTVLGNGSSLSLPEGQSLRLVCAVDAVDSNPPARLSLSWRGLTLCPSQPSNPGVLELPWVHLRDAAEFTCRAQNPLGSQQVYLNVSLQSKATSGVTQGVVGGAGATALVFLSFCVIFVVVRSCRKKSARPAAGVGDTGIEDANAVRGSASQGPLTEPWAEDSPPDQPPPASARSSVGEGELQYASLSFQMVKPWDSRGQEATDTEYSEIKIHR

Trypanosoma cruzi = test: Trypanosoma cruzi phosphomannomutase and mannose-1-phosphate guanylyltransferase assay; format: functional; conditions: 10 µM
[4] = molecular target: T2, Arginase-2, mitochondrial (Homo sapiens) (UniProt P78540); test: in vitro enzyme assay to detect the production of urea directly proportional to the activity of Arginase II; format: functional; conditions: 33.3 µM; also: in the data most compounds retested in dose-response had high values
T2 sequence (whole entry): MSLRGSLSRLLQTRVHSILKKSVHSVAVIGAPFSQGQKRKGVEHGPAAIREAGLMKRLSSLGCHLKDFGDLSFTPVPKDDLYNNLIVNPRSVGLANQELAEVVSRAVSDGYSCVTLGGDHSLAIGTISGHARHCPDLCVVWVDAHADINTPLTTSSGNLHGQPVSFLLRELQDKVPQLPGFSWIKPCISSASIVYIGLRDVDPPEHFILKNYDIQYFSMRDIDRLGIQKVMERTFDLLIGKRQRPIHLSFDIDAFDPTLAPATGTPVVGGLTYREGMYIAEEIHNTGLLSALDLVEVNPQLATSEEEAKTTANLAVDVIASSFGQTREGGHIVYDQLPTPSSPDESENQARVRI

[5] = molecular target: T3, Proteasome subunit beta (Trypanosoma cruzi) (UniProt O96673); test: Trypanosoma cruzi proteasome chymotrypsin-like activity (TcProtChymo) assay.; also: in the data most compounds retested in dose-response had high values; format: functional; conditions: 9.37 µM
T3 sequence (whole entry): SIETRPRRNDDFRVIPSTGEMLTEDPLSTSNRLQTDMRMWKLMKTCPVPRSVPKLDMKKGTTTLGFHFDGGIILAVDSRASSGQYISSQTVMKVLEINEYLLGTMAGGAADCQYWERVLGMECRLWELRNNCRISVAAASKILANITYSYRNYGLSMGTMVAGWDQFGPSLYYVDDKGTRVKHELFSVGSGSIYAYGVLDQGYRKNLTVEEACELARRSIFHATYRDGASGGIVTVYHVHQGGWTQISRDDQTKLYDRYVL

Homo sapiens = species on record: Homo sapiens; test: To identify inhibition of the IFN signalling (Jak-Stat) pathway via expression of an eGFP reporter gene under the control of an IFN-stimulated response element (ISRE) containing MxA promoter.; format: functional; conditions: 30 µM
[6] = molecular target: T4, Tyrosyl-tRNA synthetase, putative (Trypanosoma cruzi (strain CL Brener)) (UniProt Q4DSP6); test: Trypanosoma cruzi tyrosyl tRNA synthetase (TcYRS) _High Tyrosine SOP; format: functional; conditions: 30 µM; also: in the data most compounds retested in dose-response had high values
T4 sequence (whole entry): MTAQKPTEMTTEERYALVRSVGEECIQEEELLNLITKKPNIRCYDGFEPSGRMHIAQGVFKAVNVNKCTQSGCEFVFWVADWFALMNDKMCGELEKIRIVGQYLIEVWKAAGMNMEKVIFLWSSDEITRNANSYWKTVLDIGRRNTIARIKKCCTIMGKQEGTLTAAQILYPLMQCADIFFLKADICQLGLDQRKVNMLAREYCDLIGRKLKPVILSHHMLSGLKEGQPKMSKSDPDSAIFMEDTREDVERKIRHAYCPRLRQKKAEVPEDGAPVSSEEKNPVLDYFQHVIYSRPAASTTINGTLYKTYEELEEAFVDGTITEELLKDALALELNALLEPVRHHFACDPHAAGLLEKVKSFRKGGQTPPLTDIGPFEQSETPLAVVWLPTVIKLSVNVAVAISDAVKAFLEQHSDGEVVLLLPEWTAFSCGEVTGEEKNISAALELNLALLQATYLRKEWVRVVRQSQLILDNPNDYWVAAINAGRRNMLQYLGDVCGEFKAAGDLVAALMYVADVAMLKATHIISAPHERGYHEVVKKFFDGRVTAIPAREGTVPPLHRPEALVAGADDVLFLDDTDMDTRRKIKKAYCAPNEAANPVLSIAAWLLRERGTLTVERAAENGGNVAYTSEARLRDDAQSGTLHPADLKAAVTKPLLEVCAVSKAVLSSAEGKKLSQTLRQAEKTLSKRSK

[7] = molecular target: T4, Tyrosyl-tRNA synthetase, putative (Trypanosoma cruzi (strain CL Brener)); test: Trypanosoma cruzi tyrosyl tRNA synthetase (TcYRS) SOP; format: functional; conditions: 30 µM
[8] = molecular target: Chromo domain-containing protein 1 (Saccharomyces cerevisiae (strain ATCC 204508 / S288c) (Baker's yeast)) (UniProt P32657); test: ScCHD-1 Enzyme Inhibition Assay; format: functional; conditions: 30 µM; also: in the data most compounds retested in dose-response had high values
Chain of Chromo domain-containing protein 1 (Saccharomyces cerevisiae (strain ATCC 204508 / S288c) (Baker's yeast)) (P32657 whole entry, the tested form may be a part): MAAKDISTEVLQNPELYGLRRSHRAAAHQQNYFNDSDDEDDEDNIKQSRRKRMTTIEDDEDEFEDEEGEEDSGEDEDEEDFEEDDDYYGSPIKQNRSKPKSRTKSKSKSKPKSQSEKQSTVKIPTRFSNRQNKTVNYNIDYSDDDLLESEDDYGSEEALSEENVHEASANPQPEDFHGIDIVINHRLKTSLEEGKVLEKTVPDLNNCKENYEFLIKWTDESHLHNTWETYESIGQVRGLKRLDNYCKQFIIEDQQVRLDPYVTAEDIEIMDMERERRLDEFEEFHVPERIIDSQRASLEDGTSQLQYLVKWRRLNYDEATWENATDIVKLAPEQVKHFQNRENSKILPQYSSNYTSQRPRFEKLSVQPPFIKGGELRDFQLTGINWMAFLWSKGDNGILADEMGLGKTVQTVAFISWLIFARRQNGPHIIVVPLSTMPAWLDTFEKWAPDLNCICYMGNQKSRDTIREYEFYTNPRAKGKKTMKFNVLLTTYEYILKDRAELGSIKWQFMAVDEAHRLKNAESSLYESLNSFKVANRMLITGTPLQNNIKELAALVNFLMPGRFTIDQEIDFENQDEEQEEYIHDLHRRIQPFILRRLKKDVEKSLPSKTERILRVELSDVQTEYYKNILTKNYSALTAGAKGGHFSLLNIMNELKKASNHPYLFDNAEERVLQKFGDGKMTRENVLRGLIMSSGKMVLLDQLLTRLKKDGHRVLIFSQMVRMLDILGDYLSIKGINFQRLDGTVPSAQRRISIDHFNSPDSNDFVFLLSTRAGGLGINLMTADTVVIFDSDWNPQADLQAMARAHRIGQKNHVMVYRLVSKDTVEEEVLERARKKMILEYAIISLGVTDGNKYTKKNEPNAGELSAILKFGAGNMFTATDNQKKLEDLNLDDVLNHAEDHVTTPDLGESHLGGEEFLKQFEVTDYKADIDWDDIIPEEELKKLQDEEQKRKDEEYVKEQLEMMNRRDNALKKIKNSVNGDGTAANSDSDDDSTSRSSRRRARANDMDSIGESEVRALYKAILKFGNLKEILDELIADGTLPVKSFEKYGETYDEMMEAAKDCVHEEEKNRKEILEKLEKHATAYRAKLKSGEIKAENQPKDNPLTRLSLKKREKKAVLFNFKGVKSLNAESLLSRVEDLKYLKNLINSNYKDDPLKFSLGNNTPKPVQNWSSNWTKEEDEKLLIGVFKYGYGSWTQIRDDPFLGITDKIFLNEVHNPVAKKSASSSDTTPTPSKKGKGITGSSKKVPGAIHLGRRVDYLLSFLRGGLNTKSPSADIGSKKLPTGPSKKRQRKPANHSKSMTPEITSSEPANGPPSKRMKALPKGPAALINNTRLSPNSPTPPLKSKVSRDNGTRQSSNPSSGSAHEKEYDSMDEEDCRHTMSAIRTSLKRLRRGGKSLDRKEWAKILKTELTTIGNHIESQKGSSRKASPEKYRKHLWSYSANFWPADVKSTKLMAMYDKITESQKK

Chain of Protein translocase subunit SecA (Escherichia coli (strain K12)) (P10408 whole entry): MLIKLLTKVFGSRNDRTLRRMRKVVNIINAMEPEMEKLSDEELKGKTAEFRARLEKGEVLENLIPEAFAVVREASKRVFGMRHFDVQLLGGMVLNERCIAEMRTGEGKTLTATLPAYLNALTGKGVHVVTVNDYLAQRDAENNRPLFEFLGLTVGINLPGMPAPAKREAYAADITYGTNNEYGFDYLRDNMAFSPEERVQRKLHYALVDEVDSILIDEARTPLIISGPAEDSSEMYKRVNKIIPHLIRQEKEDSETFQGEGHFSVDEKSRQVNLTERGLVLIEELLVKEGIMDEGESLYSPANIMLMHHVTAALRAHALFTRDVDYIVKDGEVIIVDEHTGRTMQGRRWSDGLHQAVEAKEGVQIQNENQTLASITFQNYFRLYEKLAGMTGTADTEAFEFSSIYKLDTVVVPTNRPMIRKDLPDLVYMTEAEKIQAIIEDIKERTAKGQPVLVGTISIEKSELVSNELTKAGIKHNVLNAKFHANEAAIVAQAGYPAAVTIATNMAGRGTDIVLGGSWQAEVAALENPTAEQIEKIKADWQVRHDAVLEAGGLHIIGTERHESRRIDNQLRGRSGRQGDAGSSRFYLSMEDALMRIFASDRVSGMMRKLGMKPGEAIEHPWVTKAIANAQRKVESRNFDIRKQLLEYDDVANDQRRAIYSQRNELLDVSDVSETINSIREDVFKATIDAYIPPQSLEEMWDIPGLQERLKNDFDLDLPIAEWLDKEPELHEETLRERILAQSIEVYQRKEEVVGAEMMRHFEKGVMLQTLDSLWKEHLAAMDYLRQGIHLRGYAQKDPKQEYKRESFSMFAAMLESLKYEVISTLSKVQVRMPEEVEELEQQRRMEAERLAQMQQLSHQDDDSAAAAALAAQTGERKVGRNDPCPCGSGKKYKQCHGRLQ

Row | SMILES | Percent Effect [1] | Percent Effect [2] | Percent Effect [3] | Percent Effect (Trypanosoma cruzi) | Percent Effect [4] | Percent Effect [5] | Percent Effect (Homo sapiens) | Percent Effect [6] | Percent Effect [7] | Percent Effect [8]
1 | O=C1NCCN(CC2CC2)C12CCN(Cc1ccco1)CC2 | -2.83% | 9.09% | -15.9% | -9.45% | 2.83% | 18.8% | 10.4% | 2.63% | -2.56% | -3.23%
2 | COCCc1noc(CN2CCOC(Cn3nc(C)cc3C)C2)n1 (stereo not given) | -2.32% | 10.4% | 14.5% | 6.72% | 8.4% | -7.89% | 7.1% | 4.9% | 18.8% | -6.59%
3 | Cc1cccc(CN2C(=O)CCC23CCN(c2ncc(F)cn2)CC3)n1 | -5.56% | 16.9% | -3.32% | -1.13% | 5.02% | 0.258% | -16% | 11.6% | 15% | -8.12%
4 | CN(CC1CCCCC1)C(=O)c1ccc(-n2ncc(C#N)c2N)cc1 | -0.675% | 2.6% | -3.53% | -9.33% | -9.22% | 7.37% | 48.7% | 4.9% | 16.5% | -3.77%
5 | O=C(C1CCCC1)N1CCC2(CC1)COCCN2CC1CC1 | -2.73% | 16.9% | -2.04% | -1.31% | 5.02% | 10% | 9.54% | 11.6% | 15% | -9.88%
6 | O=C(NCC1CCOC1)Nc1ccc(OCC(F)(F)F)nc1 (stereo not given) | 0.633% | 7.69% | 2.59% | -1.97% | 8.2% | 7.76% | 17.4% | 2.39% | 8.43% | -2.87%
7 | Cc1csc2ncc(-c3ccnc(N4CCCC[C@@H]4CO)n3)c(=O)n12 | -2.72% | -16% | -2.59% | -2.41% | 0% | 7.72% | 19.8% | -3.68% | -12.8% | -17.9%
8 | Cc1cc(NC(=O)CCN(CC2CCOC2)C2CC2)no1 (stereo not given) | -3.2% | 21.3% | -0.377% | 1.21% | -2.22% | 10.3% | 8.07% | 3.68% | 15.4% | -13.2%
9 | C[C@@H]1CN(C(=O)c2cccs2)C[C@]12CCN(CCN(C)C)C2=O | -6.68% | 9.09% | 2.17% | -6.57% | 0.457% | 9.87% | 18% | 0.966% | -5% | -8.48%
10 | CCCC(C)C(=O)N1CCC(n2cccc2C(=O)OC)CC1 (stereo not given) | -6.33% | 10.4% | 13.2% | -1.12% | 1.43% | 2.46% | 31% | 2.94% | 9.41% | 6.48%
11 | OC(CN1CCOCC1)CN1CCc2c(ncn2C2CC2)C1 (stereo not given) | -2.85% | 26.7% | -6.52% | -1.21% | -4.88% | 14.3% | 17.9% | 1.58% | 7.69% | -10.6%
12 | CC(C)NC(=O)C(c1ccccc1)N1CCn2c(nnc2C2CC2)C1 (stereo not given) | -3.99% | 15.4% | -10.1% | 7.61% | -2.87% | 4.86% | 4.59% | 3.35% | 20.5% | -5.56%
13 | COCc1nc(C(=O)N2CCCC(n3cccn3)C2)cs1 (stereo not given) | -1.77% | 13% | 6.57% | -4.29% | 2.25% | 8.6% | -4.23% | 2.94% | 16.5% | -6.38%
14 | CCc1ncc(C(=O)N2CCOCC2c2c(C)n[nH]c2C)s1 (stereo not given) | -0.434% | 10.3% | -1.82% | 7.23% | 0.41% | 1.11% | -6.48% | -0.478% | 8.43% | -1.09%
15 | Fc1cccnc1CN1CCCCC1c1ccn2ccnc2n1 (stereo not given) | -5.06% | 22.7% | -2.65% | 1.77% | -1.33% | 11.8% | 14% | 8.47% | 22.5% | -27.9%
16 | Cc1nc(C)n(CC2CCCN2Cc2nc3ccccc3nc2C)n1 (stereo not given) | -4.08% | 0% | 4.74% | -0.402% | 1.33% | 15.5% | 2.68% | 5.79% | 7.69% | -11.7%
17 | CNc1cc(N2CCCC2CNCc2cnc(C)cn2)ncn1 (stereo not given) | -4.22% | 0% | -3.13% | 1.78% | 6.15% | 2.47% | 21.4% | 2.39% | 1.21% | 2.01%
18 | CC[C@@H]1N(Cc2ccsc2)CCC[C@]12CCC(=O)N2CCOC | -4.26% | 19.5% | -1.28% | -3.19% | 4.11% | 10.9% | -2.54% | 7.73% | 7.5% | -3.65%
19 | O=C(c1ccnnc1)N1CCC2(CC1)CC(N1CCOCC1)C2 | 0.141% | 14.3% | -2.15% | -2.25% | 5.48% | 13.8% | 22.2% | 4.83% | 2.5% | -8.83%
20 | COC(=O)C1CCN(C(=O)c2ccc(C)c(NS(C)(=O)=O)c2)CC1 | -9.4% | -5.41% | -2.25% | -3.2% | -3.85% | 8.9% | -0.867% | 1.6% | 2.44% | 5.38%
21 | Cc1ccc(NC2CCN(C(=O)c3cccc4ncccc34)CC2)nn1 | -3.89% | 5.33% | -2.08% | -0.803% | 3.99% | -1.61% | 9.09% | 13.2% | 15.4% | -8.9%
22 | Cc1cccc(CN2CCc3nnc(CO)n3CC2)n1 | -0.433% | 19.5% | -0.362% | 0% | 1.37% | 13% | 16.8% | 9.66% | 15% | -7.15%

From ChEMBL document CHEMBL3988442, “University of Dundee, Small-Polar-MMV Screening Library” (2021)
